Data: PubChem BioAssay AID504339 (National Center for Advancing Translational Sciences (NCATS), 2011)
The whole screen tested about 390,000 compounds, of which about 17,000 (4.4%) were called active. Another 8% or so got no clear call; they are omitted. The sample holds actives, similar compounds and a random draw of the others, so the mix is not that of the screen. Unmarked numbers belong to inactive results. The call rests on the fitted dose curve; in most records, active means well fitted inhibition curve with a large enough effect; inconclusive means small, poorly fitted or top-dose-only effect; inactive means no such curve, though single readings can be large or run the other way.

These molecules were tested against Lysine-specific demethylase 4A (Homo sapiens) (UniProt O75164) (assay: qHTS Assay for Inhibitors of JMJD2A-Tudor Domain). Settings: AlphaScreen JMJD2A-Tudor / H3K4me3 peptide binding; series mostly up to 114 µM; activity change, negative = inhibition: at the top concentration.
Lysine-specific demethylase 4A (Homo sapiens), sequence (O75164 whole entry, looked up, the tested form may be a part): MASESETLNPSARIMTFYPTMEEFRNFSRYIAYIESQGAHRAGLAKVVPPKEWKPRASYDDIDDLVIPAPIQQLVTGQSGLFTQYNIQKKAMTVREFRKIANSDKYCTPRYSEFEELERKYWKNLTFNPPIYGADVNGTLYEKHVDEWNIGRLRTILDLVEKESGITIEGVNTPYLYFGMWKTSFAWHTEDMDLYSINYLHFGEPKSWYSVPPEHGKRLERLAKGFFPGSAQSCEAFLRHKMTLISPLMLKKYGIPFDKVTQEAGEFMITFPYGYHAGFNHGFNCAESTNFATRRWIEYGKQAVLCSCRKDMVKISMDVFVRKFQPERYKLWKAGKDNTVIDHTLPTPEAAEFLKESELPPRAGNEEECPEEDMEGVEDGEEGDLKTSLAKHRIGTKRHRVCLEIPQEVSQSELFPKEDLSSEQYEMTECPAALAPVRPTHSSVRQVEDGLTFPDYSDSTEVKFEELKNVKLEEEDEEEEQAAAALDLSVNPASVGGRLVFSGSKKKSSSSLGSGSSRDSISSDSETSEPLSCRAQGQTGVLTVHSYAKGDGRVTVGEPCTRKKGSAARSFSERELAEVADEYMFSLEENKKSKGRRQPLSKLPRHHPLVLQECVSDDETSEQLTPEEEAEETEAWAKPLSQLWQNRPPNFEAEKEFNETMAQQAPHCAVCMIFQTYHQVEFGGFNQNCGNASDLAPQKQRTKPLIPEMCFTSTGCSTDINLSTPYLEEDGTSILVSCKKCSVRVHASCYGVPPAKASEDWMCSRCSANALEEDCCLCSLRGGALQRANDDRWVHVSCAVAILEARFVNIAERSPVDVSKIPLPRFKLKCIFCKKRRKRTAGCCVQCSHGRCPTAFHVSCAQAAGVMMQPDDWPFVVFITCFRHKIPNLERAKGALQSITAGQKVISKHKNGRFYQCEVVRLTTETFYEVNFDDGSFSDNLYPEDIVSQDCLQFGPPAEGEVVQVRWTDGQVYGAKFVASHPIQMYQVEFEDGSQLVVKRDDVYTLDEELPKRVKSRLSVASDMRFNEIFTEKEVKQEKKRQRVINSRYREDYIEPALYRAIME
Further: nearly all actives have a fitted effect of over 50% in size.
On the % scale 0 is the no-effect control and ±100 the full control effect; potency means the concentration at half of the fitted maximal effect.

Row | SMILES | activity change, negative = inhibition | Potency
1 | CC(NS(=O)(=O)c1ccc(OCC(=O)N2CCCC2)cc1)c1ccccc1 (stereo not given) | -20% | 
2 | COC(=O)c1ccccc1NC(=O)c1cnn(-c2ccc(F)cc2)c1-n1cccc1 | -11.7% | 
3 | Cn1nc(-c2ccccc2)c2cc([N+](=O)[O-])ccc21 | -20.8% | 
4 | C=CCn1c(SCc2cccc(F)c2)nc2cc(C(=O)N3CCC(C(N)=O)CC3)ccc2c1=O | -23.8% | 
5 | O=C(COc1ccccc1F)OCc1cc(=O)n2nc(C3CCCCC3)sc2n1 | -14.3% | 
6 | CN(C)c1nc(Nc2ccc(Cl)c(Cl)c2)nc(N(C)C)n1 |  | 14.1 µM (active)
7 | COc1ccc(-c2c3c(=O)n(C)c(=O)n(C)c3c3c(C)nc4ccccc4n23)cc1 | -2.41% | 
8 | O=C(NC1CC(=O)N(c2ccc(F)cc2)C1)C1CCCCC1 (stereo not given) | -5.84% | 
9 | N#Cc1nc(Nc2cc(F)cc(Cl)c2)nc(NC2CCCC2)n1 | -3.42% | 
10 | C=CCN(CC=C)CCOc1ccccc1[N+](=O)[O-] |  | 1 µM (active)
11 | COc1ccc(-n2nc(C(=O)NCCc3ccc(Cl)cc3)c3c4ccccc4n(C)c3c2=O)cc1Cl | -2.67% | 
12 | Cc1ccc(Cl)c(NC(=O)CN(C)CC(=O)Nc2ccc(F)c(F)c2F)c1Cl |  | 70.8 µM (active)
13 | CCOC(=O)N1CCN(CC(=O)Nc2ccc(F)cc2)CC1 | -2.13% | 
14 | CC1CCCC(NC(=O)CSc2nccn2C)C1C (stereo not given) | -21.8% | 
15 | O=C(Cn1c(=O)n(Cc2ccccc2)c(=O)c2sc3ccccc3c21)Nc1ccccc1F | 0.683% | 
16 | COc1ccc(-c2noc(CSc3nnc(-c4ccccc4)n3-c3ccc(F)cc3)n2)c(OC)c1 | -32.3% | 
17 | COc1ccc(NC(=O)N2CCC(Cc3ccccc3)CC2)cc1 | -2.41% | 
18 | CC1CCCCN1CC(=O)N1CCCc2c1c(=O)oc1ccc(OCc3ccccc3)cc21 (stereo not given) | -29.8% | 
19 | Cc1cc(C)cc(NC(=O)CSc2nc3nccnc3c(=O)n2CCc2c[nH]c3ccccc23)c1 | -13.2% | 
20 | CC(Sc1nnnn1C)C(=O)NC(=O)NC1CCCCC1 (stereo not given) | -15.8% | 
21 | COc1ccc(NC(=O)C2CCCN(S(=O)(=O)c3c(C)[nH]c(=O)[nH]c3=O)C2)c(OC)c1 (stereo not given) | 5.82% | 
22 | CC(C)(c1ccccc1)c1ccc(OCCN2CCCC2)cc1 |  | 20 µM (active)

Row | SMILES | activity change, negative = inhibition | Potency
23 | COc1ccc(CCNC(=O)CCCn2c(=O)c3ccccc3n(Cc3ccc(F)cc3Cl)c2=O)cc1OC | 1.02% | 
24 | Cc1ccc(Cl)cc1N1CCN(C(=O)c2cnc3c(-c4ccc(F)cc4)c(C)nn3c2C)CC1 | -1% | 
25 | CCOC(=O)c1c(C)[nH]c(C)c1S(=O)(=O)NCC(=O)NCc1cccc(C)c1 | -9.42% | 
26 | COc1ccccc1C(=O)N1CCN=C1SCc1cccnc1 | 0.331% | 
27 | CCC(CC)C(=O)N1CCN(c2cccc(C)c2C)CC1 | 8.94% | 
28 | COc1ccc(NC(=O)CCCc2nnc3n(CCC(C)C)c(=O)c4sccc4n23)c(OC)c1 | -32.6% | 
29 | CCOc1ccc(C(=O)CCN2CCOCC2)cc1 | -11.5% | 
30 | Oc1cccc(/C=N/Nc2ccc(Cl)nn2)c1O |  | 63.1 µM (active)
31 | C#CCOCCOCCOCCNc1nc(N2CCN(C(=O)Cn3cc(CCO)nn3)CC2)nc(N2CCN(C(=O)[C@H](CCCCN)n3cc(CCCC)nn3)CC2)n1 | -18.8% | 
32 | C/C(=N/NC(=O)CCc1ccccc1)c1ccco1 | 1.37% | 
33 | Cc1c(CNC2CCCCC2)c(C(=O)O)c(C)n1Cc1cccc(Cl)c1 | -17.4% | 
34 | O=S(=O)(c1ccc2nc(NCc3ccccc3Cl)ccc2c1)N1CCCCC1 | -26% | 
35 | CC(/C=N/NC(=O)c1cc(-c2ccc3ccccc3c2)n[nH]1)=C\c1ccco1 | -32.6% | 
36 | CSc1ccc(CCNC(=O)c2cnn(-c3ccccc3)c2-n2cccc2)cc1 | -15.8% | 
37 | C#CCOCCOCCOCCNc1nc(N2CCN(C(=O)CCCCCCCCCCNC(=O)[C@H]([C@@H](C)CC)n3cc(CCCCN=C(N)N)nn3)CC2)nc(N2CCN(C(=O)CCCCCCCCCCNC(=O)[C@H](CO)n3cc(CCCSC)nn3)CC2)n1 |  | 20 µM (active)
38 | COC(=O)c1ccccc1S(=O)(=O)Nc1ccc(OC)cc1 | -26.2% | 
39 | CSc1ccc(NC(=O)Cn2nnnc2-c2ccccc2F)cc1 | -16.4% | 
40 | Cc1ccc2c(c1)C(c1ccccc1)N(C(=O)c1ccc(F)cc1)CC(=O)N2 (stereo not given) | -0.699% | 
41 | CCCC(C(=O)OCCN(CC)CC)(c1ccccc1)c1ccccc1 | -36% | 
42 | COc1ccc2nc(N3CCN(C(=O)c4ccc([N+](=O)[O-])o4)CC3)sc2c1 | -22.6% | 
43 | CCCC(=O)Nc1cc2nn(-c3ccccc3)nc2cc1C | 1.96% | 
44 | O=C(CN1C(=O)C2C3C=CC(C3)C2C1=O)Nc1nc(-c2ccccn2)cs1 (stereo not given) |  | 50.1 µM (active)

Row | SMILES | activity change, negative = inhibition | Potency
45 | O=C(Cn1nc(Cc2cccnc2)c2ccccc2c1=O)N1CCN(c2ccccc2F)CC1 | -17.9% | 
46 | CCOC(=O)c1cc2c(=O)n3ccccc3nc2n(CCCOC)c1=NC(=O)C(C)Oc1ccccc1 (stereo not given) | -18.1% | 
47 | CC(=O)Nc1ccc(S(=O)(=O)Nc2ccc(N3CCCCC3)cc2)cc1 |  | 20 µM (active)
48 | COC(=O)c1ccccc1NC(=O)Cn1c(=O)cc(C)c2c(C)nn(-c3cccc(Cl)c3C)c21 | -9.33% | 
49 | COc1cc(OC)cc(-c2c(-c3cccs3)c3cc(-c4ccc(OC)nc4)ccc3n2C)c1 | -13.6% | 
50 | CCc1c(C)nc(N2CCN(Cc3ccccc3)CC2)[nH]c1=O | -6.58% | 
51 | C=Cc1ccc(C(=O)N2CCCC(CCC(=O)N3CCN(c4ccccn4)CC3)C2)cc1 (stereo not given) |  | 56.2 µM (active)
52 | O=C(CN1CCN(c2ccc(O)cc2)CC1)Nc1ccc(-c2ccccc2)cc1 |  | 50.1 µM (active)
53 | C=CC[n+]1c(-c2ccc(C)cc2)csc1NNC(=O)Nc1ccccc1 |  | 28.2 µM (active)
54 | Cc1ccc(NC(=O)CN2c3ccccc3S(=O)(=O)c3ccccc32)cc1F | -10.6% | 
55 | COc1cc(Nc2nc(-c3ccc(OC)c(OC)c3)nc3ccccc23)cc(OC)c1 | -30.4% | 
56 | COc1ccccc1Nc1nc(N)nc(CN(C)C2CCCCC2)n1 |  | 15.8 µM (active)
57 | CC(C)C1N=C2c3ccccc3N=C(SCC(=O)c3ccc(O)c(O)c3)N2C1=O (stereo not given) |  | 3.16 µM (active)
58 | COc1cccc(N=C2SC(C(=O)Nc3cccc(Cl)c3)CC(=O)N2C)c1 (stereo not given) | -17% | 
59 | COc1ccc(Cl)cc1NC(=O)C(C)Sc1nc2c(c(=O)[nH]1)CCCC2 (stereo not given) | -10.9% | 
60 | COc1cc(OC)c(NC(=O)c2cc(S(=O)(=O)N3CCCC3)cn2C)cc1Cl | -13.5% | 
61 | CCOc1ccc(CNCc2c(C(=O)O)c(C)n(Cc3cccc(OC)c3)c2C)cc1OC | -26.2% | 
62 | Oc1ccc(-c2nc3ccc(Cl)cn3c2Nc2ccc3c(c2)OCO3)cc1 | -22% | 
63 | CCc1ccccc1NC(=O)CSc1nc(C)c(C(=O)Nc2ccccc2)c(-c2ccc(Cl)cc2)c1C#N | -16.3% | 
64 | CCCN1CCN(CCCNC(=O)c2cnn(-c3ccc(C)cc3)c2-n2cccc2)CC1 | -21.7% | 
65 | CCOc1ccc(N2CC(C(=O)NCc3ccccn3)CC2=O)cc1 (stereo not given) | -5.52% | 
